Data on seven molecules can be found in ChEMBL document CHEMBL1961873, “Compounds: GSK PKIS; Assays: Nanosyn kinase panel” (2012).

Several values for one entry are separate records, joined by “and”; a condition that tells them apart may be missing. Identical values can stand only once.

Assay [1] addresses T1, Tyrosine-protein kinase ITK/TSK (Homo sapiens) (UniProt Q08881).
T1 sequence (whole entry): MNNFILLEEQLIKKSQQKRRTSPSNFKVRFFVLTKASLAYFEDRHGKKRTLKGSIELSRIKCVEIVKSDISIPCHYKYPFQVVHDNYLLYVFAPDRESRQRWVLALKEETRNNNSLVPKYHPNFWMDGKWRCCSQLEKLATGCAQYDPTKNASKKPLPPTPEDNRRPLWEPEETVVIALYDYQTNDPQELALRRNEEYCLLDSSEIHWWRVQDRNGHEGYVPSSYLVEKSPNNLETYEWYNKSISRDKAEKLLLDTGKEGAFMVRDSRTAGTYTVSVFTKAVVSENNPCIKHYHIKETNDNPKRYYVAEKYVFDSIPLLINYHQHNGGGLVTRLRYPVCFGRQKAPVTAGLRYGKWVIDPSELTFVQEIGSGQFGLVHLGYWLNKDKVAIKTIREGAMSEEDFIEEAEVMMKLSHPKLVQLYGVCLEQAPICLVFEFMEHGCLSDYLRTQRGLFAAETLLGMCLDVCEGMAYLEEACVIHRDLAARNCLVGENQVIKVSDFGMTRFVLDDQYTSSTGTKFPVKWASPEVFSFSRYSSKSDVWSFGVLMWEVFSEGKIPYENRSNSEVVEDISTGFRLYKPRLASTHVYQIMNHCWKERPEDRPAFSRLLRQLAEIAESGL
Particulars: at 1 µM.

The target of assay [2] is Tyrosine-protein kinase JAK1 (Homo sapiens) (UniProt P23458). As to conditions: at 0.1 µM.
Assay [3] shares this target. Particulars: at 1 µM.
Assay [4] deals with Tyrosine-protein kinase JAK2 (Homo sapiens) (UniProt O60674). Particulars: at 0.1 µM.
Assay [5] shares this target. As to conditions: at 1 µM.
Assay [6] addresses T2, Tyrosine-protein kinase JAK3 (Homo sapiens) (UniProt P52333).
T2 sequence (whole entry): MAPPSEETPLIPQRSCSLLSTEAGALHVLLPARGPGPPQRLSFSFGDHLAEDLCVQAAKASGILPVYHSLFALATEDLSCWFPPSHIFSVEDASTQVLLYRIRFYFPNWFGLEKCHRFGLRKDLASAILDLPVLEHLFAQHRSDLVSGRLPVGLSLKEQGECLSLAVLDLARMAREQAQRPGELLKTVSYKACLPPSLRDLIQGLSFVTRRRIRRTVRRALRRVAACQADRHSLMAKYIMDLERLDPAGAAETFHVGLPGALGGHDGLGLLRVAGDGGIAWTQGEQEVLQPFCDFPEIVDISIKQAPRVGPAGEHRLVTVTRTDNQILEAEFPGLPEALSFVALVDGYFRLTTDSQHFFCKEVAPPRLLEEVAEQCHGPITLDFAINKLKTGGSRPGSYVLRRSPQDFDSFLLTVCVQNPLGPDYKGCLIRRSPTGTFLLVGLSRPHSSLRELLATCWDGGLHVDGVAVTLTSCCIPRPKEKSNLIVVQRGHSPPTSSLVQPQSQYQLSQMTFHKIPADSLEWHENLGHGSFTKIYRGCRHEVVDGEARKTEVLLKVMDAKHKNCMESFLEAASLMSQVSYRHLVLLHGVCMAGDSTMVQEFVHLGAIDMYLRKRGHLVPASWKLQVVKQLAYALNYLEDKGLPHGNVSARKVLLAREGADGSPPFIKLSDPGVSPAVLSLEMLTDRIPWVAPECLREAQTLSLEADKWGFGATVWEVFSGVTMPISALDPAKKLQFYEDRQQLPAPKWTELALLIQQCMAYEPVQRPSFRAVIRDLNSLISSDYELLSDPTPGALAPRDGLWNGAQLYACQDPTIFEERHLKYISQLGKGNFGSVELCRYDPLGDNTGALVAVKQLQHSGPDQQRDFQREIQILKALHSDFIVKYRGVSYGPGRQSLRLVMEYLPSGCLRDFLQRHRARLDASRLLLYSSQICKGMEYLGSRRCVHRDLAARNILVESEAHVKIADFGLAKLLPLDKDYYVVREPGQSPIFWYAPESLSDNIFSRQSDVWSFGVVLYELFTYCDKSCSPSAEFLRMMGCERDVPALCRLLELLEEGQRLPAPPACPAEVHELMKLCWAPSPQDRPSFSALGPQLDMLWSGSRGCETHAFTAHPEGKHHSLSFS
As to conditions: at 0.1 µM.

Assay [7] has as its target T2, Tyrosine-protein kinase JAK3 (Homo sapiens). Particulars: at 1 µM.
For assay [8], the target named is Vascular endothelial growth factor receptor 2 (Homo sapiens) (UniProt P35968). Particulars: at 0.1 µM.
For assay [9] the target is unchanged. Particulars: at 1 µM.
Assay [10] deals with Mast/stem cell growth factor receptor Kit (Homo sapiens) (UniProt P10721). As to conditions: at 0.1 µM.
For assay [11] the target is unchanged. As to conditions: at 1 µM.
In assay [12] the test system is Mast/stem cell growth factor receptor Kit (Homo sapiens), P10721 [D816V]. As to conditions: at 0.1 µM.
Assay [13] has the same test system. Particulars: at 1 µM.
For assay [14], the system named is Mast/stem cell growth factor receptor Kit (Homo sapiens), P10721 [T670I]. Particulars: at 0.1 µM.
Assay [15] shares this test system. As to conditions: at 1 µM.
The test system of assay [16] is Mast/stem cell growth factor receptor Kit (Homo sapiens), P10721 [V560G]. As to conditions: at 0.1 µM.
Assay [17] has the same test system. As to conditions: at 1 µM.
The target of assay [18] is Tyrosine-protein kinase Lck (Homo sapiens) (UniProt P06239). As to conditions: at 0.1 µM.
Assay [19] has the same target. As to conditions: at 1 µM.
The target of assay [20] is Leukocyte tyrosine kinase receptor (Homo sapiens) (UniProt P29376). Particulars: at 0.1 µM.
Sequence of Leukocyte tyrosine kinase receptor (Homo sapiens) (P29376 whole entry): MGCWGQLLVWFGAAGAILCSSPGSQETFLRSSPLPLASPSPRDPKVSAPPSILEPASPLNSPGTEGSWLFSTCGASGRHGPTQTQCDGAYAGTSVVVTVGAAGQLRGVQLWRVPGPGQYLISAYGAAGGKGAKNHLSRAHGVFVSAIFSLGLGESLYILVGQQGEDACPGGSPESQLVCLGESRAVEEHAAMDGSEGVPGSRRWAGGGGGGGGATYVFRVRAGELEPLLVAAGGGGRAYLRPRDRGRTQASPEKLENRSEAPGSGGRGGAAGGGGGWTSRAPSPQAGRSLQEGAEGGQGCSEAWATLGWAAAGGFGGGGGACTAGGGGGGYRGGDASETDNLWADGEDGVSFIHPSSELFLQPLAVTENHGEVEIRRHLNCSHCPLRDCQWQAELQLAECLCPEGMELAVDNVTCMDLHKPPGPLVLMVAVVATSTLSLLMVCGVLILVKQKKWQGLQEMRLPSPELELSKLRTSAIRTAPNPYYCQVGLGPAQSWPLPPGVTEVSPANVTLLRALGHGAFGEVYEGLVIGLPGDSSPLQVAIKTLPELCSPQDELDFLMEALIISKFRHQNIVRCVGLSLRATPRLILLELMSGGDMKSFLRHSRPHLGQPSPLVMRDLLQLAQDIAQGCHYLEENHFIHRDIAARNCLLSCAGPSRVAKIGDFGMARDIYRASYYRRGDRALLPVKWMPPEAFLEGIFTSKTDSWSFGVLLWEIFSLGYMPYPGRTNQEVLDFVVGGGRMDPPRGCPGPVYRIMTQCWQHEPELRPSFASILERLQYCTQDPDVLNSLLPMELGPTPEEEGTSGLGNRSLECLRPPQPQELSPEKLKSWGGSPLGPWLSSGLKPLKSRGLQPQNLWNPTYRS

Sequence of Tyrosine-protein kinase Lck (Homo sapiens) (P06239 2-509 limits assumed): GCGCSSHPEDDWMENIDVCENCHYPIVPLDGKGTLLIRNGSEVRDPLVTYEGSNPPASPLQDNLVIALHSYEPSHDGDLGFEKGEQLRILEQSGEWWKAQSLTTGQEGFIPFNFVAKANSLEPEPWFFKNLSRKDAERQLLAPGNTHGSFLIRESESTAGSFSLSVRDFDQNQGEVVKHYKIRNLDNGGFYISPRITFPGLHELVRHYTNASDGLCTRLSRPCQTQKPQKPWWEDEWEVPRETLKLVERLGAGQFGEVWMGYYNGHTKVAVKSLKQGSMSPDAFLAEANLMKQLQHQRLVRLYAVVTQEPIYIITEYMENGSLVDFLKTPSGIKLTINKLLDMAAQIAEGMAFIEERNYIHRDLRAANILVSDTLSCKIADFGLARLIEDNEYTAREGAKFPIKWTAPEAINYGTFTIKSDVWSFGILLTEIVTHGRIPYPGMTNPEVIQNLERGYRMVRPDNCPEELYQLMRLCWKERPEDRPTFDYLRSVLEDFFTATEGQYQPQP
Sequence of Vascular endothelial growth factor receptor 2 (Homo sapiens) (P35968 whole entry): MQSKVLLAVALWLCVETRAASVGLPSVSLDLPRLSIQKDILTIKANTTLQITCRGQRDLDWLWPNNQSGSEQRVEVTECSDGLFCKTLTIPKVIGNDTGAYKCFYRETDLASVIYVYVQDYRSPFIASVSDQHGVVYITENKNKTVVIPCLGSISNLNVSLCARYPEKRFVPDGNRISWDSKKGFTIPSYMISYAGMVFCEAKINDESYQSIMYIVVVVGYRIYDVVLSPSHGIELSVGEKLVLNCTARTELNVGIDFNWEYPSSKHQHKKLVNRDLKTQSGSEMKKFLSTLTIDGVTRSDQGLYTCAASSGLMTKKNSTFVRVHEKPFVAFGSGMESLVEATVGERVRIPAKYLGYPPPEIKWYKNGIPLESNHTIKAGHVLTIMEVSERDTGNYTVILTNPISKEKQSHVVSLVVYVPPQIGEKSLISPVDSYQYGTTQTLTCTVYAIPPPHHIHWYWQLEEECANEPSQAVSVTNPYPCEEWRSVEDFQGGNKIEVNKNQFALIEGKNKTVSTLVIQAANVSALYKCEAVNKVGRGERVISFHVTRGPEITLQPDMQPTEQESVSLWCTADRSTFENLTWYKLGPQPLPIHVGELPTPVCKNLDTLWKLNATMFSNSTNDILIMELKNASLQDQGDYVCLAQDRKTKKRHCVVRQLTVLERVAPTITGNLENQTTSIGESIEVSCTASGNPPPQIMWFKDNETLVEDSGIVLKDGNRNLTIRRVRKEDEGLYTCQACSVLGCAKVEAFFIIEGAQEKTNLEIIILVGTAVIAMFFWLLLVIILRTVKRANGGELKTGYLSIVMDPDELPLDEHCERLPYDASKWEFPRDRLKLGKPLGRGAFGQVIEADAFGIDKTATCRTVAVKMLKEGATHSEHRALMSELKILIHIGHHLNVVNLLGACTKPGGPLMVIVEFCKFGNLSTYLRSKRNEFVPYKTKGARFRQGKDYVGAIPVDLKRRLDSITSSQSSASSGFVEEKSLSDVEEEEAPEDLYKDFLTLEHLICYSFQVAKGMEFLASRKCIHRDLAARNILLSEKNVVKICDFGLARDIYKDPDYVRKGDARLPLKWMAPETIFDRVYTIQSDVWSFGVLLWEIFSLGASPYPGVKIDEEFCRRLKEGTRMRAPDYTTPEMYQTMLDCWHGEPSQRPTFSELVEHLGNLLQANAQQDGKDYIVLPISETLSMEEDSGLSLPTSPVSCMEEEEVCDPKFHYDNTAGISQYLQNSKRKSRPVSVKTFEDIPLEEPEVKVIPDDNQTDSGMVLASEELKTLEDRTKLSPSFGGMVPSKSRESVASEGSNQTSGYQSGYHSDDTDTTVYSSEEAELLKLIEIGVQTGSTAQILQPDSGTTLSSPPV
Sequence of Mast/stem cell growth factor receptor Kit (Homo sapiens), P10721 [D816V] (P10721 whole entry D816V): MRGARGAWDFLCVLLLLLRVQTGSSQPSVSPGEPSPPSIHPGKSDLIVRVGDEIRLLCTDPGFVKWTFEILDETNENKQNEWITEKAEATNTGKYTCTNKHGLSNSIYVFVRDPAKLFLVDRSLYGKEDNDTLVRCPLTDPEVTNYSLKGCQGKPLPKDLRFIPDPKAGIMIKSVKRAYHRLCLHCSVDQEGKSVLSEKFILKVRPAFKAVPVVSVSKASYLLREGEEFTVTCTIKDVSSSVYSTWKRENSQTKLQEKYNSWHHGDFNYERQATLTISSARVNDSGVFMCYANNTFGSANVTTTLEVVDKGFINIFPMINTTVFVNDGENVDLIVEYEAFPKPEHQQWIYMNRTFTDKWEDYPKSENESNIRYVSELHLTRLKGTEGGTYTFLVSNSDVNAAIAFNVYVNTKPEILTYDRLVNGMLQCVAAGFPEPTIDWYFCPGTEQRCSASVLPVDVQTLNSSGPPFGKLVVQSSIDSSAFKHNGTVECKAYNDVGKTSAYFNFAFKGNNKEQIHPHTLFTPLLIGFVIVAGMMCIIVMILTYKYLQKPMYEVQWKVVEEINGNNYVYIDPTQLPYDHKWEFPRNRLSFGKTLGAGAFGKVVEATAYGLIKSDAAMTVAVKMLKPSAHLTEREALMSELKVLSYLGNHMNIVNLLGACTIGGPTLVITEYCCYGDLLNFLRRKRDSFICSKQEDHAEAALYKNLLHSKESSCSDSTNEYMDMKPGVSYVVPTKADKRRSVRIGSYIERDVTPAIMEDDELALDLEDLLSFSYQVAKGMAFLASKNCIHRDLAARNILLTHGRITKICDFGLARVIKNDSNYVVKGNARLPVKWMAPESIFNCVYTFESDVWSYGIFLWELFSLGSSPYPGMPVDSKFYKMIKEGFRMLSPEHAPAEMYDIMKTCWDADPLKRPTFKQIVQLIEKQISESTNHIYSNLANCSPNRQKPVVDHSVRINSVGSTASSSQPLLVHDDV
Sequence of Tyrosine-protein kinase JAK2 (Homo sapiens) (O60674 whole entry): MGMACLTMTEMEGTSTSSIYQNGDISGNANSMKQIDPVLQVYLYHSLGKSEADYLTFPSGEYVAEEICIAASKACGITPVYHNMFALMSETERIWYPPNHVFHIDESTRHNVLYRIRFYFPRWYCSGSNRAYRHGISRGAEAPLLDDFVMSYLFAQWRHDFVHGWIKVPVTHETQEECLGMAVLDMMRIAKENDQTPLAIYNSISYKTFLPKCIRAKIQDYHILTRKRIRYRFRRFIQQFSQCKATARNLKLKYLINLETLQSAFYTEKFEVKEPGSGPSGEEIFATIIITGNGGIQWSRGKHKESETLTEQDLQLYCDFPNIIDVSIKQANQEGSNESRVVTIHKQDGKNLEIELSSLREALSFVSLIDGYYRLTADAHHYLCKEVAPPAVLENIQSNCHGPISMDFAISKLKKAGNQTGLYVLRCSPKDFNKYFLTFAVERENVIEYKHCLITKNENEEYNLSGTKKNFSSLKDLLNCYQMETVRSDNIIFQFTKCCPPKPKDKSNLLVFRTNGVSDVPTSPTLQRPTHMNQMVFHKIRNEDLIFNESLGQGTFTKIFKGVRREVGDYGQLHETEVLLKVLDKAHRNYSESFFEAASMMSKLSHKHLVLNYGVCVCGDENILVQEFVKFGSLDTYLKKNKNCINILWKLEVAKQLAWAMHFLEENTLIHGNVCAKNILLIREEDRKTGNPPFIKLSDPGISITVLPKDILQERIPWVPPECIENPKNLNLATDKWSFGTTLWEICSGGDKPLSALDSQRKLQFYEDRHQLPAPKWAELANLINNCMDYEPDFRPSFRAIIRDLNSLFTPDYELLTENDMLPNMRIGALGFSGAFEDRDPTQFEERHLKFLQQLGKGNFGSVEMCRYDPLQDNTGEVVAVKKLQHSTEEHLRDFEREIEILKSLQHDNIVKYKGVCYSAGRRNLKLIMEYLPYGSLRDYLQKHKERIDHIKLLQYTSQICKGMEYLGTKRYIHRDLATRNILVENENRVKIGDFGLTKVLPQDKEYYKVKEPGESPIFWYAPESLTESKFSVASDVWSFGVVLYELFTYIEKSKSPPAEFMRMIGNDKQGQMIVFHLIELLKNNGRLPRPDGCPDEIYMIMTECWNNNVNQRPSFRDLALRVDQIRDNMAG
Sequence of Mast/stem cell growth factor receptor Kit (Homo sapiens) (P10721 whole entry): as the sequence (P10721 whole entry D816V) above, with V816D counted along it
Sequence of Mast/stem cell growth factor receptor Kit (Homo sapiens), P10721 [V560G] (P10721 whole entry V560G): as the sequence (P10721 whole entry D816V) above, with V560G, V816D counted along it
Sequence of Mast/stem cell growth factor receptor Kit (Homo sapiens), P10721 [T670I] (P10721 whole entry T670I): as the sequence (P10721 whole entry D816V) above, with T670I, V816D counted along it

As to `CCOc1ccc2c(-c3ccnc(Nc4cc(OC)cc(C(F)(F)F)c4)n3)cnn2n1`, the inhibition in assay [1] was 1.63%; in [2] it was -2.13%; in assay [3], 6.23%; in [4], 1.22%; in [5], 5.38%; in assay [6] it was 0.66%. The inhibition in assay [7] was 9.24%; in assay [8], 4.19%; in assay [9] it was 19.1%; in assay [10] it was 7.32%; in assay [11], 56.5%; in assay [12], -2.22%. Also, the inhibition in assay [13] worked out at 2.86%; in assay [14] it was 1.55%; in [15], 14.5%; in assay [16] it was 2.02%; in [17] it was 5.97%; in assay [18], 1.12%. The inhibition in assay [19] amounted to 4.52%; in [20], 0.61%.
As to `COC(=O)Nc1nc2cc(Oc3ccc(NC(=O)Nc4ccccc4)cc3)ccc2[nH]1`, the inhibition was 1.86% in [1]; 3.81% in assay [2]; 9.99% in assay [3]; 0.07% in assay [4]; 1.12% in [5]; -1.68% in [6]. Further, the inhibition in assay [7] was -0.28%; in assay [8], 4.55%; in assay [9] it was 7.27%; in assay [10], 29.2%; in assay [11] it was 68%; in assay [12], 2.82%. The inhibition in assay [13] stood at 12%; in [14] it was 4.22%; in assay [15], 8.76%; in assay [16], 25.3%; in assay [17], 67.9%; in [18] it was 2.87%. In addition, the inhibition stood at 4.96% in [19] and 2.55% in [20].
Turning to `CS(=O)(=O)CCNCc1ccc(-c2ccc3ncnc(Nc4ccc(OCc5cccc(C(F)(F)F)c5)cc4)c3c2)o1`, the inhibition in [1] is 1.4%; in assay [2], 1.68%; in [3], 1.38%; in assay [4], 4.27%; in [5], 3.35%; in assay [6], -1.49%. The inhibition in assay [7] stood at 0.32%; in assay [8] it was 5.19%; in assay [9], 11%; in assay [10] it was 4.53%; in [11], 11.4%; in assay [12], 2.25%. Further, the inhibition is 0.02% in [13]; 5.03% in assay [14]; 5.44% in assay [15]; -4.38% in assay [16]; -2.24% in assay [17]; 3.86% in assay [18]. In addition, the values for the inhibition in assay [19] and in [20] were 7.98% and 5.96%, respectively.
As to `Nc1ncnc2occ(-c3ccc(NC(=O)Nc4cc(C(F)(F)F)ccc4F)cc3)c12`, the inhibition in assay [1] was 7.9% and 3.04%; in assay [2], -0.01% and -6.67%; in assay [3], 8.18% and -2.37%; in [4] it was 2.05% and -0.57%; in [5], 18.8% and 7.54%; in assay [6], -0.84% and 0.28%. For the same molecule, the inhibition is 1.36% and 1% in assay [7]; 63.8% and 54% in assay [8]; 71.1% and 78.2% in assay [9]; 90.2% and 85.7% in [10]; 102% and 99.8% in assay [11]; 2.13% and -0.16% in assay [12]. Besides, the inhibition is 3.55% and 0.01% in assay [13]; 64.5% and 57% in [14]; 85.6% and 96% in [15]; 70.7% and 81.8% in [16]; 78.7% and 97.7% in [17]; 10.9% and 3.28% in assay [18]. Also, in [20], the inhibition was 7.84% and 2.37%.
`CNC(=O)c1ncccc1Nc1nc(Nc2cc3c(cc2OC)CCCN3C(=O)CN(C)C)nc2[nH]ccc12`: the inhibition in assay [1] was 2.8%; in assay [2], 4.62%; in assay [3] it was -0.74%; in assay [4], 1.24%; in [5] it was 1.63%; in assay [6] it was 2.81%. In addition, the inhibition in assay [7] was determined as 0.89%; in [8] it was 4.97%; in [9], 5.02%; in assay [10] it was 5.24%; in assay [11] it was 3.44%; in assay [12], 1.27%. The inhibition is 4.76% in assay [13]; 3.12% in [14]; 1.68% in assay [15]; -0.63% in assay [16]; 0.67% in assay [17]; 2.48% in assay [18]. Moreover, the figures for the inhibition in [19] and in assay [20] were 4.71% and 86.9%, respectively.
For the molecule `CN1CCN(Cc2ccc(-c3cc4ncnc(Nc5ccc(OCc6cccc(F)c6)c(Cl)c5)c4s3)o2)CC1`, the inhibition in assay [1] is 2.43% and 2.68%; in assay [2], 1.06% and 6.88%; in assay [3] it was 3.27% and 18.5%; in assay [4], 0.99% and 0.67%; in assay [5] it was 0.57% and 0.86%; in assay [6], -2.47% and -0.74%. The inhibition was -1.79% and -0.23% in [7]; 7.34% and 7.83% in [8]; 24% and 24.2% in assay [9]; 3.38% and 6.79% in assay [10]; 11.5% and 12.7% in [11]; 3.79% and 5.98% in [12]. In addition, the inhibition in [13] was 5.98% and 4.53%; in assay [14] it was 2.89% and 2.77%; in assay [15] it was 2.77% and 5.27%; in [16] it was -1.59% and -3.38%; in assay [17], 2.22% and 1.14%; in assay [18] it was 4.76% and 7.19%. Further, the inhibition is 22.2% and 27.2% in [19]; 3.61% and 4.17% in assay [20].
As for `CCn1c(-c2nonc2N)nc2cncc(C(=O)NCCNC)c21`, the inhibition in assay [1] is 0.3%; in assay [2], 0.48%; in assay [3], 2.04%; in assay [4], 2.49%; in [5], 0.73%; in [6], -3.8%. In addition, the inhibition in assay [7] is -2.17%; in [8] it was 4.45%; in assay [9] it was 13.5%; in assay [10] it was 6.23%; in assay [11], 11.8%; in [12], 12.8%. Besides, the inhibition was 3.67% in [13]; 3.08% in assay [14]; 6% in [15]; -0.72% in assay [16]; 0.98% in [17]; 2.21% in assay [18]. The inhibition was 3.67% in assay [19] and 5.21% in assay [20].
